Experimental data as given in PubChem BioAssay (NCATS).
Results filed as inconclusive are left out. Activity calls are given as the source filed them. Calls follow the shape of the dose curve; as a rule, active = well fitted curve in the direction sought with a large enough effect; inconclusive = small, poorly fitted or top-dose-only effect, or another doubt; inactive = no such curve, though single readings can be large; an effect the other way counts as inactive or inconclusive.

test system: not listed separately; assay: qHTS for Inhibitors of ATXN expression: Validation of Cytotoxic Assay (AID 588349); settings: cytotoxicity counter-screen for ATXN expression inhibitors, cell viability; series mostly up to 57.1 µM; activity change, negative = cytotoxicity: at the top concentration; also: % is scaled to controls: 0 for no effect and ±100 for the full control effect
Method in brief: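 Read-out: ATP-based luminescence (CellTiter Glo) reflecting viability of HEK293 cells after 72 hr incubation at 37 degrees C with a concentration series of each compound.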

Compound | activity change, negative = cytotoxicity | outcome
CCOC(=O)c1ncn2c1CN(C)C(=O)c1cc(F)ccc1-2 | -13.1% (inactive) | –
CC[N+](CC)(CC)CCOc1cccc(OCC[N+](CC)(CC)CC)c1OCC[N+](CC)(CC)CC | 5.66% (inactive) | –
CN1C2CCC1CC(OC(=O)C(CO)c1ccccc1)C2 (configuration not stated) | – | inactive
COc1ccccc1OCC(O)CN1CCN(CC(=O)Nc2c(C)cccc2C)CC1 (configuration not stated) | -21.8% (inactive) | –
O=c1c(-c2ccc(O)cc2)coc2cc(O)cc(O)c12 | -14.9% (inactive) | –
NC(=O)OCC(COC(N)=O)c1ccccc1 | -7.17% (inactive) | –
NCCc1cnc[nH]1 | -10.5% (inactive) | –
CC(C)NCC(O)COc1ccc(CCOCC2CC2)cc1 (configuration not stated) | -24.8% (inactive) | –
CCC1(c2ccccc2)C(=O)NCNC1=O | -17.1% (inactive) | –
CC(C)C(=O)Nc1ccc([N+](=O)[O-])c(C(F)(F)F)c1 | -8.81% (inactive) | –
CN1C(C(=O)Nc2ccccn2)=C(O)c2ccccc2S1(=O)=O | 0.077% (inactive) | –
Cc1cc(C(C)(C)C)cc(C)c1CC1=NCCN1 | -24.4% (inactive) | –
COc1ccc(C2CNC(=O)C2)cc1OC1CCCC1 (configuration not stated) | -19.6% (inactive) | –
Cn1ccc2cc3c(cc21)CCN3C(=O)Nc1cccnc1 | -11.2% (inactive) | –
C[C@H]1c2cccc(O)c2C(O)=C2C(=O)[C@]3(O)C(O)=C(C(N)=O)C(=O)[C@@H](N(C)C)[C@@H]3[C@@H](O)[C@@H]21 | -2.55% (inactive) | –
Cc1cn([C@H]2C=C[C@@H](CO)O2)c(=O)[nH]c1=O | -11.5% (inactive) | –
NC(=O)NO | -10% (inactive) | –
Nc1nnc(-c2cccc(Cl)c2Cl)c(N)n1 | -11.3% (inactive) | –
CN(C)CCC=C1c2ccccc2C=Cc2ccccc21 | -28.4% (inactive) | –
Cc1cnc(C(=O)NCCc2ccc(S(=O)(=O)NC(=O)NC3CCCCC3)cc2)cn1 | -3.81% (inactive) | –
O=c1[nH]cc(F)c(=O)[nH]1 | -15% (inactive) | –
COc1nc(C)nc(Cl)c1NC1=NCCN1 | -3.64% (inactive) | –
NC(CO)C(=O)NNCc1ccc(O)c(O)c1O (configuration not stated) | -14% (inactive) | –
CC(C(=O)O)c1cccc(C(=O)c2ccccc2)c1 (configuration not stated) | -7.32% (inactive) | –
Clc1ccc2nsnc2c1NC1=NCCN1 | -5.27% (inactive) | –
Clc1ccc(C(c2ccccc2Cl)C(Cl)Cl)cc1 (configuration not stated) | -6.73% (inactive) | –

test system: not listed separately; assay: qHTS for Inhibitors of ATXN expression: Validation (AID 588378); settings: cell-based ATXN2 expression reporter assay, luminescence; series mostly up to 57.1 µM; activity change, negative = inhibition: at the top concentration; also: nearly all actives have a fitted effect of over 75% in size; also: potency is read from the fitted curve at half-maximal effect; as to activity change, negative = inhibition: % is scaled to controls: 0 for no effect and ±100 for the full control effect
Method in brief: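 After a 2 h attachment and 24 h compound incubation, HEK293-ATXN2-FFLuc wells are read for fluorescence at 405 nm excitation/525 nm emission as a viability measure, then for Bright-Glo luminescence reflecting ATXN2 expression.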

Compound | activity change, negative = inhibition | Potency
CCOC(=O)c1ncn2c1CN(C)C(=O)c1cc(F)ccc1-2 | 6.39% (inactive) | –
CC[N+](CC)(CC)CCOc1cccc(OCC[N+](CC)(CC)CC)c1OCC[N+](CC)(CC)CC | -10.9% (inactive) | –
CN1C2CCC1CC(OC(=O)C(CO)c1ccccc1)C2 (configuration not stated) | – | inactive
COc1ccccc1OCC(O)CN1CCN(CC(=O)Nc2c(C)cccc2C)CC1 (configuration not stated) | -9.33% (inactive) | –
CNCCCC12CCC(c3ccccc31)c1ccccc12 | – | 15.8 µM (active)
Fc1ccc([C@@H]2CCNC[C@H]2COc2ccc3c(c2)OCO3)cc1 | – | 35.5 µM (active)
O=c1c(-c2ccc(O)cc2)coc2cc(O)cc(O)c12 | 212% (inactive) | –
NC(=O)OCC(COC(N)=O)c1ccccc1 | 0.0622% (inactive) | –
NCCc1cnc[nH]1 | -4.43% (inactive) | –
CC(C)NCC(O)COc1ccc(CCOCC2CC2)cc1 (configuration not stated) | -19.6% (inactive) | –
CCC1(c2ccccc2)C(=O)NCNC1=O | -19.4% (inactive) | –
CN1C(C(=O)Nc2ccccn2)=C(O)c2ccccc2S1(=O)=O | 3.75% (inactive) | –
COc1ccc(C2CNC(=O)C2)cc1OC1CCCC1 (configuration not stated) | -17.2% (inactive) | –
Cn1ccc2cc3c(cc21)CCN3C(=O)Nc1cccnc1 | 79.7% (inactive) | –
C[C@H]1c2cccc(O)c2C(O)=C2C(=O)[C@]3(O)C(O)=C(C(N)=O)C(=O)[C@@H](N(C)C)[C@@H]3[C@@H](O)[C@@H]21 | 10.2% (inactive) | –
Cc1cn([C@H]2C=C[C@@H](CO)O2)c(=O)[nH]c1=O | 5.19% (inactive) | –
NC(=O)NO | -17.8% (inactive) | –
Nc1nnc(-c2cccc(Cl)c2Cl)c(N)n1 | -1.24% (inactive) | –
Cc1cnc(C(=O)NCCc2ccc(S(=O)(=O)NC(=O)NC3CCCCC3)cc2)cn1 | -7.72% (inactive) | –
COc1nc(C)nc(Cl)c1NC1=NCCN1 | 5.74% (inactive) | –
NC(CO)C(=O)NNCc1ccc(O)c(O)c1O (configuration not stated) | -19.5% (inactive) | –
CC(C(=O)O)c1cccc(C(=O)c2ccccc2)c1 (configuration not stated) | 2.99% (inactive) | –
Clc1ccc2nsnc2c1NC1=NCCN1 | -1.51% (inactive) | –
Clc1ccc(C(c2ccccc2Cl)C(Cl)Cl)cc1 (configuration not stated) | -29.2% (inactive) | –

target: DNA dC->dU-editing enzyme APOBEC-3G (Homo sapiens) (UniProt Q9HC16); assay: qHTS for inhibitors of Vif-A3G interactions: Validation (AID 588379); settings: Vif-A3G protein interaction assay; series mostly up to 46.1 µM; activity change, negative = inhibition: at the top concentration; also: 0% is about no effect
Sequence (Q9HC16 whole entry, looked up): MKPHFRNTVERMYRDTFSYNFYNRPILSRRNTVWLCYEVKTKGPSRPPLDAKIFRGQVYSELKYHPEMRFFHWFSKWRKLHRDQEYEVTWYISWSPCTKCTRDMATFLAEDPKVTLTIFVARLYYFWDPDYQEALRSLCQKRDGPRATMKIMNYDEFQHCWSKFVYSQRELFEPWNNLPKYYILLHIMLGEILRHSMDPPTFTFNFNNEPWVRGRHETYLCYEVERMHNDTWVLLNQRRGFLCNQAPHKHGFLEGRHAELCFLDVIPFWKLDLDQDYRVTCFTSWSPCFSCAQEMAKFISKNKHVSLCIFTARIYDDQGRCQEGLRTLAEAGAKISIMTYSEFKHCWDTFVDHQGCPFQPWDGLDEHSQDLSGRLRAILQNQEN
Method in brief: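 HeLa cells stably expressing Vif and A3G-eYFP, 700 cells/well, incubated overnight at 37 deg C, then exposed to compound overnight at 37 deg C. Inhibition of Vif-mediated degradation read as increased yellow fluorescence (Ex 488/Em 500-530) by laser-scanning cytometry.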

Compound | activity change, negative = inhibition
CCOC(=O)c1ncn2c1CN(C)C(=O)c1cc(F)ccc1-2 | 3.57% (inactive)
CNCCCC12CCC(c3ccccc31)c1ccccc12 | -2.61% (inactive)
NC(=O)OCC(COC(N)=O)c1ccccc1 | -0.214% (inactive)
CCC1(c2ccccc2)C(=O)NCNC1=O | 0.974% (inactive)
CN1C(C(=O)Nc2ccccn2)=C(O)c2ccccc2S1(=O)=O | -7.27% (inactive)
Cn1ccc2cc3c(cc21)CCN3C(=O)Nc1cccnc1 | -2.57% (inactive)
Nc1nnc(-c2cccc(Cl)c2Cl)c(N)n1 | 0.11% (inactive)
